Test results published in PubChem BioAssay.
Some of the results follow. Active and inactive are the calls of the source.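 Rule for the calls, unless noted: active = inhibition above the mean of solvent-only control wells plus 3 SD, cutoff set per campaign (cut at about 13% in these data); inactive = the rest.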

How the values were obtained:
[1] = STAT3 reporter inhibitors, retest of hits, confirmation, U3A cells, luciferase, luminescence (AID 1265;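 active = inhibition above the hit cutoff computed for the primary STAT3 screen, cut at about 44% in these data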;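 note: 0% = IL-6 plus DMSO and 100% = IL-6 plus nifuroxazide control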); conditions: IL-6 STAT3 luciferase reporter, at 5.7 µM, stronger effect = higher value, cell line lacks STAT1
[2] = NF-kB reporter inhibitors in human cells, confirmation, counter-screen for STAT3 inhibitor project, cell-based, HEK293T, luciferase, TNF-alpha stimulus (AID 1308); conditions: TNF-alpha induced, at 5.7 µM, stronger effect = higher value;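 note: 0% = TNF-alpha with DMSO and 100% = TNF-alpha with MG high control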
[3] = STAT1 reporter inhibitors, IFN-gamma induced, confirmation, counter-screen for STAT3 inhibitor project, cell-based, NIH 3T3, luciferase luminescence (AID 1317;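 active = inhibition above the mean plus 3 SD of solvent-only control wells, limit set per screening run, cut at about 16% in these data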;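 note: 0% = DMSO with IFN-gamma and 100% = nifuroxazide control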); conditions: NIH 3T3 STAT1-luciferase reporter, at 5.7 µM, stronger effect = higher value
[4] = target: Oxysterols receptor LXR-beta (Homo sapiens) (UniProt P55055); test: LXR agonists, Gal4 luciferase reporter, confirmation, counter-screen for hcDAF-12 agonist project, cell-based, luminescence, HEK293, H. contortus campaign (AID 743027;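 active = mean percent activation of the reporter above a cutoff set as the average over tested compounds plus their standard deviation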); conditions: HEK293 Gal4-LXR tk-luc reporter, 24 h, at 6.8 µM, stronger effect = higher value, normalized: DMSO 0%, positive control 100%
[5] = system: Nuclear hormone receptor DAF-12 (Haemonchus contortus); test: H. contortus DAF-12 receptor agonists, confirmation, cell-based, luminescence, HEK293, lit1-tk-luc, triplicate (AID 743032;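 active = mean activation across triplicate tests above the threshold derived from the earlier primary screen, cut at about 5.5% in these data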;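 note: 0% = DMSO only wells and 100% = 3 µM Δ7-dafachronic acid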); conditions: HEK293 hcDAF-12 lit1-tk-luc reporter, at 6.8 µM, stronger effect = higher value, % of Δ7-dafachronic acid response
[6] = system: DAF-12 nuclear receptor (Heterodera glycines), GAL4-LBD fusion; test: H. glycines DAF-12 receptor agonists, confirmation, cell-based, luminescence, HEK293, GAL4-LBD fusion (AID 743050;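 active = mean activation over triplicate wells above the hit cutoff derived from the earlier primary screen, cut at about 11% in these data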;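 note: 0% = DMSO low control and 100% = 2 mM sodium butyrate high control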); conditions: HEK293 GAL4-hgDAF12 luciferase reporter, agonist mode; at 6.8 µM; stronger effect = higher value; percent of butyrate response
[7] = target: Oxysterols receptor LXR-beta (Homo sapiens) (UniProt P55055); test: LXR agonists, Gal4 luciferase reporter, confirmation, counter-screen for hgDAF-12 agonist project, cell-based, luminescence, HEK293, H. glycines campaign (AID 743051;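 active = mean activation of the triplicate above a set limit carried over from the primary screen, none filed active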); conditions: 24 h, at 6.8 µM, stronger effect = higher value
[8] = target: Peroxisome proliferator-activated receptor gamma (Homo sapiens) (UniProt P37231); test: agonists of PPARgamma SRC-2 coactivator recruitment, confirmation, biochemical, HTS (AID 1297; in the data active = activation above about 22%;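 note: 0% = vehicle alone and 100% = reference agonist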); conditions: biochemical SRC-2 recruitment by PPARgamma; at 8 µM; stronger effect = higher value
[9] = target: Peroxisome proliferator-activated receptor gamma (Homo sapiens) (UniProt P37231); test: PPARgamma agonists recruiting SRC-1 coactivator, confirmation, biochemical (AID 1300; in the data active = activation above about 20%;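 note: 0% = vehicle wells and 100% = reference agonist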); conditions: PPARgamma–SRC-1 coactivator recruitment biochemical assay; at 8 µM; stronger effect = higher value
[10] = target: Peroxisome proliferator-activated receptor gamma (Homo sapiens) + Nuclear receptor coactivator 3 (Homo sapiens) (UniProt P37231+Q9Y6Q9); test: PPARgamma-driven SRC-3 coactivator recruitment agonists, confirmation, biochemical (AID 1301; in the data active = activation above about 24%;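 note: 0% = vehicle wells and 100% = reference agonist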); conditions: biochemical PPARgamma-SRC-3 coactivator recruitment, agonist mode; at 8 µM; stronger effect = higher value
[11] = target: Galanin receptor type 2 (Homo sapiens) (UniProt O43603); test: GALR2 antagonists, retest of hits, confirmation, cell-based (AID 866; in the data active = inhibition above about 27%;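 note: cells stimulated with galanin at about its EC80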); conditions: GALR2-expressing cells, antagonist mode, at 4 µM, stronger effect = higher value
[12] = inhibitors of NFAT-driven beta-lactamase reporter, confirmation, counter-screen for GALR2 antagonist project, CHO NFAT-bla cells, FRET readout (AID 867;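 active = inhibition above the mean inhibition across tested compounds plus 3 SD, cut at about 27% in these data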;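 note: 0% = 500 nM thapsigargin stimulated wells and 100% = unstimulated BSA only wells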); conditions: thapsigargin-stimulated, at 4.2 µM, stronger effect = higher value
[13] = target: Photoreceptor-specific nuclear receptor (Homo sapiens) (UniProt Q9Y5X4); test: NR2E3 agonist confirmation in cells, cell-based, luminescence, CHO-S two-hybrid (AID 624378;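 active = average inhibition above a cutoff equal to the mean inhibition of all tested compounds plus one SD, cut at about 70% in these data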;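 note: 0% = DMSO in NR2E3 cells and 100% = DMSO in cells lacking NR2E3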); conditions: CHO-S mammalian two-hybrid NR2E3-NCOR, luciferase luminescence; at 3.98 µM; stronger effect = higher value
[14] = GAL4-VP16 reporter modulators, confirmation, counter-screen for NR2E3 agonist project, cell-based, luminescence, CHO-S, high throughput (AID 624379;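 active = mean inhibition above a cutoff equal to the average over all tested compounds plus one standard deviation, cut at about 70% in these data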;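 note: luciferase from a UAS reporter driven by GAL4-VP16 transactivation; 0% = DMSO with VP16-transfected cells and 100% = DMSO with cells lacking VP16; higher means less reporter light so more repression of VP16 activity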); conditions: CHO-S GAL4-VP16 luciferase reporter, at 3.98 µM, stronger effect = higher value
[15] = Gal4-VP16 luciferase reporter inhibitors, counter-screen for COUP-TFII antagonist project, cell-based, luminescence, HEK293 (AID 687007; in the data active = inhibition above about 13%); conditions: at 8.5 µM, stronger effect = higher value
[16] = target: COUP transcription factor 2 (Homo sapiens) (UniProt P24468); test: NR2F2 transcriptional activity inhibitors, confirmation, cell-based, luciferase reporter, HEK293, triplicate (AID 687008;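 active = mean inhibition over three repeats above a set limit taken from the earlier primary screen, cut at about 38% in these data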;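 note: 100% = cells given the luciferase reporter alone without the COUP-TF2 vector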); conditions: HEK293 NGFI-A luciferase reporter, luminescence; at 8.5 µM; stronger effect = higher value
[17] = target: Serine protease HTRA1 (Homo sapiens) (UniProt Q92743); test: HTRA1 protease inhibitors, retest, confirmation, biochemical, fluorescence polarization (AID 540248;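 active = mean inhibition over three repeats above a set limit taken from the earlier primary screen, cut at about 37% in these data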;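 note: 0% = HTRA1 with DMSO and 100% = wells lacking HTRA1; inhibitors block probe binding so polarization drops and inhibition rises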); conditions: recombinant HTRA1, FP-rhodamine activity-based probe, at 5.96 µM, stronger effect = higher value
[18] = StAR promoter reporter inhibitors, counter-screen for LRH-1 inverse agonist project, cell-based, luminescence, high throughput (AID 651611; in the data active = inhibition above about 28%); conditions: StAR promoter luciferase reporter counterscreen, at 3.6 µM, stronger effect = higher value
[19] = target: Nuclear receptor subfamily 5 group A member 2 (Homo sapiens) (UniProt O00482); test: LRH-1 (NR5A2) inverse agonists, retest, confirmation, cell-based, luminescence (AID 651613; in the data active = inhibition above about 42%;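 note: HEK293T cells co-transfected with LRH-1 and StAR promoter luciferase reporter; 0% = vehicle wells and 100% = parental cells lacking receptor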); conditions: cell-based LRH-1 luciferase reporter, inverse agonism; at 3.6 µM; stronger effect = higher value
[20] = target: Steroidogenic factor 1 (Homo sapiens) (UniProt Q13285); test: SF1 (NR5A1) inverse agonists, counter-screen for LRH-1 inverse agonist project, cell-based, luminescence, high throughput (AID 651614; in the data active = inhibition above about 44%;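 note: cells cotransfected with StAR promoter reporter and SF1 expression vector; 0% = vehicle on cells with receptor and 100% = vehicle on cells lacking receptor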); conditions: cell-based SF1 luciferase reporter, at 3.6 µM, stronger effect = higher value
[21] = VP16 transactivation reporter inhibitors, counter-screen for LRH-1 inverse agonist project, cell-based, luminescence, high throughput (AID 651615; in the data active = inhibition above about 33%); conditions: Gal4-VP16 luciferase reporter cells, at 3.6 µM, stronger effect = higher value
[22] = target: Receptor-interacting serine/threonine-protein kinase 2 (Homo sapiens) (UniProt O43353); test: NOD2-RIPK2 binding disruptors, retest, confirmation, fluorescence, CHO cells, BLA complementation, triplicate (AID 624370;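 active = mean inhibition across replicates above a set limit taken from the earlier primary screen, cut at about 21% in these data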;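 note: 0% = DMSO-only wells and the high end = clavulanate BLA-blocked wells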); conditions: CCF4 FRET, at 4.98 µM, stronger effect = higher value
[23] = beta-lactamase reporter inhibitors in CHO cells, confirmation, artefact control for NOD2-RIPK2 interaction inhibitor project, cell-based, CHO-K1 CMV-bla, CCF4 FRET, fluorescence (AID 624371;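 active = mean inhibition above the low-control mean inhibition plus three low-control SD, cut at about 11% in these data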;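 note: 0% = DMSO only wells and 100% = clavulanate high control wells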); conditions: CCF4 FRET ratio, counterscreen, at 4.98 µM, stronger effect = higher value

Chain of Oxysterols receptor LXR-beta (Homo sapiens) (P55055 whole entry, looked up, the tested form may be a part): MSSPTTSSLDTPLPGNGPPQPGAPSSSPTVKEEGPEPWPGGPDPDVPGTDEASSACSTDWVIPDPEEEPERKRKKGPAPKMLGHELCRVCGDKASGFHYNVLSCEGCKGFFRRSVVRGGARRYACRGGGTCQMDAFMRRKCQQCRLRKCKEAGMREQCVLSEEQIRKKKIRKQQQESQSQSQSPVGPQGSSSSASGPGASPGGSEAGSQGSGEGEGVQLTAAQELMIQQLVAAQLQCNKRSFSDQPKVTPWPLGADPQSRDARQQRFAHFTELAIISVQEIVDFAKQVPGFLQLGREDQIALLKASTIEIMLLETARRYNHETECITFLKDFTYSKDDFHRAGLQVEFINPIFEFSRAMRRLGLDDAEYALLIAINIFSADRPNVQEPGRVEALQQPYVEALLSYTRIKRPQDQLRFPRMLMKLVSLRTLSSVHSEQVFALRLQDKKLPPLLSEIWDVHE
Chain of COUP transcription factor 2 (Homo sapiens) (P24468 whole entry, looked up): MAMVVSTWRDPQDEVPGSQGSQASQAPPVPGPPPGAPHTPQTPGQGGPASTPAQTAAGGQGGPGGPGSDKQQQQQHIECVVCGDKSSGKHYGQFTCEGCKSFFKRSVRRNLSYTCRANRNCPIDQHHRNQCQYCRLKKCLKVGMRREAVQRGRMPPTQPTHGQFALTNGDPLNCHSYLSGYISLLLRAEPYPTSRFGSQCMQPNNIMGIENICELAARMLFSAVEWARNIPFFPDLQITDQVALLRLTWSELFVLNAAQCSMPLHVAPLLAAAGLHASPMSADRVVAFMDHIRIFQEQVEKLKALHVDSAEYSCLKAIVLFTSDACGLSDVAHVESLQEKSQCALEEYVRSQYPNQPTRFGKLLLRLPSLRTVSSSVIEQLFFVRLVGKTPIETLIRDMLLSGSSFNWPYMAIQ
Chain of Photoreceptor-specific nuclear receptor (Homo sapiens) (Q9Y5X4 whole entry, looked up, the tested form may be a part): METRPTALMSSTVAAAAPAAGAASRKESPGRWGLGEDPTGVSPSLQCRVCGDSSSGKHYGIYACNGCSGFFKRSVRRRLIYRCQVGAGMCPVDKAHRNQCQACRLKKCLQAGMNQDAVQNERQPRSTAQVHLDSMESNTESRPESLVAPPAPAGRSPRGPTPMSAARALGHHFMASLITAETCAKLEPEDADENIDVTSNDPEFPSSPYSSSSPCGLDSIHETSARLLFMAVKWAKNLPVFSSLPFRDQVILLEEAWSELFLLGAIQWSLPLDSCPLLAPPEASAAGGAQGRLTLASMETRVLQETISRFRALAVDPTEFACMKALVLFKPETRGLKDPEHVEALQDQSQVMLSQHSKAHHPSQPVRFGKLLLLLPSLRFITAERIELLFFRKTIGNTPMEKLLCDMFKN
Chain of Peroxisome proliferator-activated receptor gamma (Homo sapiens) (P37231 whole entry, looked up): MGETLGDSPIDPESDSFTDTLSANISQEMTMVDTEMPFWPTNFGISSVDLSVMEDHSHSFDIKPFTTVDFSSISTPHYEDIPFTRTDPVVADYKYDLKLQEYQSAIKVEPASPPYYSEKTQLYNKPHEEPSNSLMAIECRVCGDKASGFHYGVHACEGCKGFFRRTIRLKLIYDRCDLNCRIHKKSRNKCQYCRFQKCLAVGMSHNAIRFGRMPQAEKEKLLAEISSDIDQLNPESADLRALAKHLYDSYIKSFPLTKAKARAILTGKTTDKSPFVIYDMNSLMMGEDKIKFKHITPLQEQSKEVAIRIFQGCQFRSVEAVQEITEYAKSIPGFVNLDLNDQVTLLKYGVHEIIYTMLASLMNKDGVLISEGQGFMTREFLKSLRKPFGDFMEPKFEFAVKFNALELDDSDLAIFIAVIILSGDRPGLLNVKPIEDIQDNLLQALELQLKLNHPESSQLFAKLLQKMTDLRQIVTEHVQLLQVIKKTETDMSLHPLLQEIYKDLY
Chain of Peroxisome proliferator-activated receptor gamma (Homo sapiens) + Nuclear receptor coactivator 3 (Homo sapiens) (P37231 whole entry, looked up): as above
Chain of Peroxisome proliferator-activated receptor gamma (Homo sapiens) + Nuclear receptor coactivator 3 (Homo sapiens) (Q9Y6Q9 whole entry, looked up): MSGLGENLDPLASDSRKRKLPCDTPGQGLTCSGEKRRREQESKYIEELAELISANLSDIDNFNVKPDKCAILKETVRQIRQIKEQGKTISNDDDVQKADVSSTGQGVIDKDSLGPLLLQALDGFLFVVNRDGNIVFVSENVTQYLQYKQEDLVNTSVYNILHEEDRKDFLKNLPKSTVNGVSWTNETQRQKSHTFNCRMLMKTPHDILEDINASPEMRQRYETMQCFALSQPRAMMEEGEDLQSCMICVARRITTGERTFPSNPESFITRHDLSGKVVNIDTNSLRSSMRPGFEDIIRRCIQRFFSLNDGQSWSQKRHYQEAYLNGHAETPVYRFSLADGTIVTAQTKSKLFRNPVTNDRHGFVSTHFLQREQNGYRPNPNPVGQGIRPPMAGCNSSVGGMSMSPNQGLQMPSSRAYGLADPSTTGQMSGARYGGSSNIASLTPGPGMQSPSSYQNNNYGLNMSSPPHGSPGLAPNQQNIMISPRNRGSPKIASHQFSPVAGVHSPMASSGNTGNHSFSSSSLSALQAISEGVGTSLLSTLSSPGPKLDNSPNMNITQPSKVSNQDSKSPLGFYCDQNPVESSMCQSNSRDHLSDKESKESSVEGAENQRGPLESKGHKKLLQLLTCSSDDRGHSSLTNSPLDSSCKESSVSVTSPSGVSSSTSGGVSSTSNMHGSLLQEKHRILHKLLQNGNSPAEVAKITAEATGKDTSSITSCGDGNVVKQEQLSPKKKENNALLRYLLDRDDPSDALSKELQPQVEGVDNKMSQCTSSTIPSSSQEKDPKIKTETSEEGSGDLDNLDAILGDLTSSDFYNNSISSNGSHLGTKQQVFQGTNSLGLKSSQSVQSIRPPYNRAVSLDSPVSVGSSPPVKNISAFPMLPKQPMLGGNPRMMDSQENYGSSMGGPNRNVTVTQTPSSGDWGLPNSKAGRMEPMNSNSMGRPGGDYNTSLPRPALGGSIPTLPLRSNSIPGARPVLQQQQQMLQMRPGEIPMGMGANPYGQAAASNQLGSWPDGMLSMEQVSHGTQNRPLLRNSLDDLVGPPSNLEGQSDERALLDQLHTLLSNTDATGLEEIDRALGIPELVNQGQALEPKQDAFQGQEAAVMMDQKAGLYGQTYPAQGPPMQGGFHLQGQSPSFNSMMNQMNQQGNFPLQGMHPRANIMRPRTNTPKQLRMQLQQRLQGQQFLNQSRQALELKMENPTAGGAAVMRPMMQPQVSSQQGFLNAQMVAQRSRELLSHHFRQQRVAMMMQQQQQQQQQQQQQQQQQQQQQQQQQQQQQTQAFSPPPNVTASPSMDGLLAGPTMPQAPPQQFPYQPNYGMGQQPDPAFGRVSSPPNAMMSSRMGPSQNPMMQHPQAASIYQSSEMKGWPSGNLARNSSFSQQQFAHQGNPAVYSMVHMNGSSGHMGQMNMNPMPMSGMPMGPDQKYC
Chain of Steroidogenic factor 1 (Homo sapiens) (Q13285 whole entry, looked up, the tested form may be a part): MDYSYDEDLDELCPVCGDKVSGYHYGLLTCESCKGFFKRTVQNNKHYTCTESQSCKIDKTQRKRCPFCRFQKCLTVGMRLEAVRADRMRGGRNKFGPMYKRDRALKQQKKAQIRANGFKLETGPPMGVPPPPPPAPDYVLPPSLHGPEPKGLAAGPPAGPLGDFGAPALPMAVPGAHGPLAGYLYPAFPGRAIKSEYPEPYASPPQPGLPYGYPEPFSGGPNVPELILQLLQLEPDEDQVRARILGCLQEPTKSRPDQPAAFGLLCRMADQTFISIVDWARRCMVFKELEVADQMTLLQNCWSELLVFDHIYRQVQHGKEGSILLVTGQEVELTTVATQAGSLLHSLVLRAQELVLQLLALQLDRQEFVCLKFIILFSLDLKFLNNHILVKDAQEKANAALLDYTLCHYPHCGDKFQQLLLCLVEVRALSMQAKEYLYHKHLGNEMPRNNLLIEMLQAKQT
Chain of Galanin receptor type 2 (Homo sapiens) (O43603 whole entry, looked up): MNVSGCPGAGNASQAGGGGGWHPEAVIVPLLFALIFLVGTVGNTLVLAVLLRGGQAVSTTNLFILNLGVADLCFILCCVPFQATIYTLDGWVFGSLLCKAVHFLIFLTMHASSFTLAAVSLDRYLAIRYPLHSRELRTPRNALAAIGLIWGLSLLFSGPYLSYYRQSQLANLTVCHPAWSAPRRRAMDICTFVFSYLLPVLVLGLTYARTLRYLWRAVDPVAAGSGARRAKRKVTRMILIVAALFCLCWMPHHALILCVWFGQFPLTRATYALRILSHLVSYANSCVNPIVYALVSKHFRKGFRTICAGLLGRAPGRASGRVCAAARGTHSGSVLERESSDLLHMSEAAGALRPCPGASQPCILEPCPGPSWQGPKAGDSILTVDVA

CC(C)CC(=O)N/C(N)=N/c1nc2ccccc2s1
inactive: inhibition [1] 6.93% | inhibition [2] -39.6% | inhibition [3] -138% | activation [4] 1.25%
active: activation [5] 5.93%

O=C(Nc1ccc(Cl)cn1)c1ccc2c(c1)OCCO2
active: activation [6] 13.4%
inactive: inhibition [1] 26.7% | inhibition [2] -3.07% | inhibition [3] -103% | activation [7] 0.89%

Cc1nc(-c2ccccc2)sc1-c1nc(-c2ccccc2)ncc1S(=O)(=O)c1ccccc1
active: activation [8] 48.5% | activation [9] 29.3%
inactive: activation [10] 22.7%

Cc1ccc(F)cc1NC(=O)Cc1nn(C)c(=O)c2ccccc12
inactive: inhibition [12] 12.4% | inhibition [13] 65.1% | inhibition [14] 61.5% | inhibition [15] 9%
active: inhibition [11] 33.5% | inhibition [1] 51.9% | inhibition [2] 16.1% | inhibition [3] 21.2% | inhibition [16] 48.1%

O=C(Nc1cccc(S(=O)(=O)Nc2ccc(Cl)cc2)c1)c1ccc2c(c1)OCCO2
inactive: inhibition [15] -4.16%
active: inhibition [1] 55.6% | inhibition [2] 15.4% | inhibition [3] 17.7% | inhibition [16] 42.2%

COc1ccccc1Oc1ccc(S(=O)(=O)Nc2cccnc2)cc1
inactive: inhibition [1] 33% | inhibition [2] 5.8% | inhibition [3] 8.77%
active: inhibition [13] 95.5% | inhibition [14] 75.8%

COc1ccc(/C(O)=C2/C(=O)C(=O)N(c3nc(C)c(C)s3)C2c2ccco2)cc1 (centres undefined)
active: activation [8] 21.9%
inactive: activation [9] 17.5% | activation [10] 16.1%

CCOc1ccc(-c2nnc(-c3ccco3)o2)cc1
active: inhibition [1] 43.7% | inhibition [2] 13.6% | activation [6] 15.5%
inactive: inhibition [3] -56.6% | activation [7] 0.7%

c1ccc2[nH]c(-c3nc4ccccc4[nH]3)nc2c1
inactive: inhibition [11] 21.3% | inhibition [12] 8.39% | inhibition [1] 5.87% | inhibition [2] -30% | inhibition [3] -97.2% | activation [4] 1.09% | activation [5] 4.57%
active: inhibition [17] 58.4%

Cn1c(-c2sc3cc(C(F)(F)F)cnc3c2-c2ccccc2)n[nH]c1=S
active: activation [8] 89.8% | activation [9] 67% | activation [10] 53.5%

Fc1ccc(COc2cccc(-c3n[nH]c(=S)o3)c2)cc1
active: activation [8] 51.6% | activation [9] 39.9% | activation [10] 34%

Cn1c(CN2CCOCC2)nc2cc(NC(=O)c3ccc(Cl)cc3)ccc21
active: inhibition [1] 65% | inhibition [2] 16.1%
inactive: inhibition [3] -12% | inhibition [15] -24.2% | inhibition [16] 24.5%

N=C(N)SCc1cccc2ccccc12
active: inhibition [3] 19.2%
inactive: inhibition [1] 31.7% | inhibition [2] 4.87% | inhibition [15] 6.09% | inhibition [16] 20.6%

COc1ccc(NS(=O)(=O)c2ccc(NC(=O)c3ccc(N(C)S(C)(=O)=O)cc3)cc2)cc1
inactive: inhibition [2] 9.03% | inhibition [3] 5.2% | inhibition [18] 19.3% | inhibition [15] 8.59%
active: inhibition [1] 56.6% | inhibition [19] 50.5% | inhibition [20] 46.7% | inhibition [21] 40.7% | inhibition [16] 45%

Cc1ccc(N/C=C/C(=O)c2ccccc2)cc1C
active: inhibition [2] 13.8% | activation [5] 16.8%
inactive: inhibition [1] 20.9% | inhibition [3] -55.2% | activation [4] 1.51% | activation [6] 8.78% | activation [7] 1.25%

CCCOc1ccc(C(=O)NCCc2ccccc2)cc1
active: activation [5] 7.43% | activation [6] 14.1%
inactive: inhibition [1] 11.6% | inhibition [2] -7.27% | inhibition [3] -61.1% | activation [4] 1.59% | activation [7] 0.6%

COc1ccc(Cn2c(=O)sc3ccccc32)cc1OC
inactive: inhibition [1] 36.6% | inhibition [2] 2.57% | inhibition [3] 13.3% | inhibition [14] 64.8% | inhibition [15] -3.5% | inhibition [16] 26.6%
active: inhibition [13] 70.9%

O=C(Nc1ccn(Cc2ccccc2)n1)c1n[nH]c([N+](=O)[O-])c1Cl
inactive: inhibition [1] 12.7% | inhibition [2] -0.1% | inhibition [3] -63.1% | activation [7] 0.82%
active: activation [6] 11.6%

CCCOC(=O)c1[nH]c2c(c1C)C(=O)CC(c1cc(OC)c(OC)c(OC)c1)C2 (centres undefined)
active: inhibition [1] 61% | inhibition [2] 29% | inhibition [3] 25.8% | inhibition [13] 73.9% | inhibition [18] 29% | inhibition [19] 54.7% | inhibition [20] 54.1% | inhibition [21] 41% | inhibition [16] 49.6%
inactive: inhibition [14] 65% | inhibition [15] 6.54%

CCCc1ccc(-c2csc(NC(=O)Cc3cccs3)n2)cc1
inactive: inhibition [1] 34.2% | inhibition [2] 4.13% | inhibition [3] 4.43% | inhibition [15] -25% | inhibition [16] 15.2%
active: inhibition [22] 32.7% | inhibition [23] 31.1%

COc1ccc(-c2csc(Nc3ccccn3)n2)cc1
active: activation [5] 6.22%
inactive: inhibition [1] 15.2% | inhibition [2] -36.5% | inhibition [3] -205% | activation [4] 1.36%

COc1ccc(S(=O)(=O)Nc2ccc3oc(C)c(C(C)=O)c3c2)cc1
active: inhibition [2] 13.4% | inhibition [3] 20.4% | inhibition [13] 93% | inhibition [14] 79.4%
inactive: inhibition [1] 32.3% | inhibition [15] 1.7% | inhibition [16] 20.7%
